Results published in PubChem BioAssay AID488954 (The Scripps Research Institute Molecular Screening Center, 2010).
This is one part of the list. Activity calls are given as the source filed them.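 Rule for the calls: active = mean activation above a set limit carried over from the earlier primary screen (cut at about 22% in these data); inactive = the rest.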

The compounds below were run against Caspase-3 (Homo sapiens) (UniProt P42574) (assay: activators of human procaspase-3 D3A mutant, confirmation, biochemical, absorbance, PC-3 D3A mutant, triplicate (AID 488954)). Conditions: recombinant PC-3 D3A, Ac-DEVD-pNA absorbance 405 nm; at 8.5 µM; hits give high values; 100% is higher-enzyme control.
Caspase-3 (Homo sapiens), sequence (P42574 whole entry D9A/D28A/D175A): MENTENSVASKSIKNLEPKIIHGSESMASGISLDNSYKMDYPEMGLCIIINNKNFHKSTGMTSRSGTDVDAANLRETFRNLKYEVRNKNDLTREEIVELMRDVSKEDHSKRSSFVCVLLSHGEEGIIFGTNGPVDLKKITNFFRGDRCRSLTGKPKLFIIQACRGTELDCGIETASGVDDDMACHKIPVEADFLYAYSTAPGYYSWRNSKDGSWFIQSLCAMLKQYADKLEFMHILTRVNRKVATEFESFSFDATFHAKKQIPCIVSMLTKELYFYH

activation, inactive:
COC(=O)c1cnc(Nc2cc(C)ccc2OC)c2ccccc12 -14.1%
Oc1ccccc1C1=NN(c2ccccc2)C(c2ccccc2)C1 (stereo unspecified) -13.4%
CCOc1ccc2nc(NCCNS(=O)(=O)c3ccccc3)c(C#N)cc2c1 -14.1%
COc1ccc(-c2sc3ccc(OC)cc3c2C#Cc2ccccn2)cc1 14.4%
COc1ccc2nc(Nc3nc4ccc(NC(C)=O)cc4s3)sc2c1 -1.02%
COC(=O)Cc1cc(=O)oc2c(C)c(O)ccc12 -12.9%
Cc1nn(C)cc1CNC(=O)Nc1ccc(Cl)cc1 3.2%
COc1ccc(CCNC(=O)COC(=O)c2ccc[nH]c2=O)cc1 5.06%
COc1ccccc1NS(=O)(=O)c1ccc(C(=O)N2CCN(c3ccccc3O)CC2)cc1 5.8%
CN1CCN(CCCNC(=O)c2ccc(/C=C3\Oc4ccccc4N(Cc4ccc(Cl)cc4)C3=O)cc2)CC1 -14.8%
O=C(CCNS(=O)(=O)c1ccccc1C(F)(F)F)NCc1ccc2c(c1)OCO2 5.75%
